By inhibition is commonly meant the relative decrease from the control value, in per cent.

Experimental findings from PubChem BioAssay AID488899 (Broad Institute, 2010) are described below.

Structures are written as SMILES. Hit rate of the full screen: of about 330,000 compounds, about 2,800 (0.85%) were called active. The sample as a whole holds a higher share of actives than the screen did. Values without a mark were called inactive.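 Rule for the calls: active = mean inhibition across replicates of 60% or more, whatever share of single replicates reaches that level; inconclusive = some that reach 60%, reason not given; inactive = mean inhibition across replicates below 60%.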

This experiment can be described thus: inhibitors of MITF-dependent TRPM1 promoter reporter, primary screen, cell-based, SK-MEL-5, single point, luciferase (AID 488899). To be noted: SK-MEL-5 TRPM1 promoter luciferase, 24 h; at 12.5 µM; active compounds read high.
As to `Cc1ccc(NC(=O)CN2CCCCC2)c2c1CC(C)(C)O2`, the inhibition was -7.61%.

As to `O=C(c1cccc(S(=O)(=O)N2CCCCCC2)c1)N1CCN(Cc2ccccc2)CC1`, the inhibition was -3.86%.

With `CCOc1ccc(-n2cnc3c(=O)[nH]c(N)nc32)cc1`, the inhibition was -21.7%.

Take `CCOc1ccc(CCNC(=O)COC(=O)C2CCN(S(=O)(=O)c3ccccc3)CC2)cc1OCC`: the inhibition is 9.54%.

For the compound `COc1cc2c(cc1OC)C(C)N(S(=O)(=O)c1cnc(Cl)c(Cl)c1)CC2` (configuration not stated), the inhibition is 76% (active).

As for `Cc1ccc(-c2cn3cc(C)ccc3n2)cc1`, the inhibition was 93.3% (active).

As for `Nc1nc(SCC(=O)N2CCN(S(=O)(=O)c3ccc(Cl)cc3)CC2)n[nH]1`, the inhibition was -2.96%.

With `Cc1ccc(-c2csc(NC3OC(=O)c4ccccc43)n2)cc1` (configuration not stated), the inhibition is 31.3%.

Take `Clc1ccc2nc(-c3ccccc3)nc(C(Cl)Cl)c2c1`: the inhibition was 90.9% (active).

For `Cc1ccccc1N1CCN(C(=O)c2cccnc2)CC1`, the inhibition was 2.88%.

`COc1ccc(C(=O)N[C@H](C(=O)NCc2ccccc2)C(C)C)cc1`: the inhibition is 9.58%.

Regarding `CCCSC(=S)NC1CCS(=O)(=O)C1` (configuration not stated), the inhibition was 17%.

With `CC1CN(C(=O)CCC(=O)NCc2cccnc2)c2ccccc2O1` (configuration not stated), the inhibition is -4.62%.

Take `NC(=O)NC(CC(=O)NNC(=O)c1ccccn1)c1ccc(Cl)cc1` (configuration not stated): the inhibition is -12.2%.

Consider `O=C(Oc1ccc(-c2nc(-c3ccccn3)no2)cc1)c1ccccc1`, for which the inhibition is 36.6%.

Turning to `Cc1ccc(SCC(=O)NC(=O)NCc2ccco2)c(C)c1`, the inhibition is 9.21%.

For the compound `CN(C)CCCN(C(=O)c1ccc(S(=O)(=O)N2CCCc3ccccc32)cc1)c1nc2ccc(F)cc2s1`, the inhibition was 70.8% (active).

`CS(=O)(=O)c1ccc2nnn(OCC(=O)Nc3cccc(C#N)c3)c2c1`: the inhibition was 10.8%.

As for `CN(O)C(=S)c1ccccc1`, the inhibition is 82% (active).

Regarding `CCCCN(C(=O)c1ccc(OC(F)(F)F)cc1)c1c(N)n(CCC)c(=O)[nH]c1=O`, the inhibition was -1.56%.

In the case of `O=C(Nc1ccc(Br)cn1)C1CCN(S(=O)(=O)c2cccs2)CC1`, the inhibition was 20.1%.

For the compound `Cc1ccc(C)c(S(=O)(=O)N(C)c2ccc(OC(=O)C3CCN(C(=O)c4ccc(F)cc4)CC3)cc2)c1`, the inhibition was -0.817%.

As to `CC(C)(C)NC(=O)COc1ccc(CNc2ccc3[nH]c(=O)[nH]c3c2)cc1`, the inhibition is 0.891%.

With `CCNC(=S)NCC`, the inhibition was 5.56%.

As to `Cc1ccc(CS(=O)(=O)c2ncc(Cl)c(C(=O)Nc3nnc(C)s3)n2)cc1`, the inhibition was 85.4% (active).

Turning to `CCOc1nc(NCCN2CCOCC2)nc(Nc2ccc(C)cc2)n1`, the inhibition is -2.25%.

Consider `CCCC/C(C)=N/NC(=O)NC1CCCCC1`, for which the inhibition was 4.57%.

Regarding `C=CCNc1cnn(-c2ccc(C)cc2)c(=O)c1Cl`, the inhibition was -110%.

On to `Cc1ccccc1-c1n[nH]c(=S)n1/N=C/c1ccc(-c2ccccc2Br)o1`, for which the inhibition was 10.7%.

Turning to `CCCc1ccc(OCc2ccc(C(=O)N/N=C/c3cccc([N+](=O)[O-])c3)o2)c(OC)c1`, the inhibition was 69.2% (active).

As to `CN(C)/C=C(\C#N)C(=O)c1cccnc1Oc1ccc(F)cc1F`, the inhibition was -3.39%.

In the case of `Cc1cccc(CS(=O)(=O)c2ncc(Cl)c(C(=O)Nc3ccc(F)cc3)n2)c1`, the inhibition is 41%.

With `COc1cccc2sc3cc(NCC[C@@H]4CCCN4C)ccc3c(=O)c12`, the inhibition is -35.6%.

For the compound `NS(=O)(=O)c1ccc(CNC(=O)c2ccc(Cl)cc2[N+](=O)[O-])cc1`, the inhibition was 10.6%.

Consider `Oc1c(CN2CCN(c3ccc(F)cc3)CC2)cc(Cl)c2cccnc12`, for which the inhibition is 70.7% (active).

Consider `Cc1ccc(C(=O)Nc2ccc(NC(=O)c3cccs3)cc2)c(C)c1`, for which the inhibition was -4.59%.

As for `COc1ccccc1N1CCN(/N=C\C(Br)=C\c2ccccc2)CC1`, the inhibition is -56.4%.

`O=C(c1ccc2nc(N3CCOCC3)sc2c1)N1CCN(c2ccc(Cl)cc2)CC1`: the inhibition is 4.87%.

As to `Cc1cc(C(=O)CCl)c(C)n1CC1COc2ccccc2O1` (configuration not stated), the inhibition was 51.2%.

Take `COc1ccccc1N1CCN(S(=O)(=O)c2ccc(Cl)cc2)CC1`: the inhibition is 8.65%.

Consider `Cc1ccsc1C(=O)OCC(=O)c1cc(C)n(CC2CCCO2)c1C` (configuration not stated), for which the inhibition is 68% (active).

`Cc1cc(C)nc(SCc2ccccc2C#N)n1`: the inhibition was 4.69%.

For `CSCCC(NS(=O)(=O)c1ccc(C)cc1)C(=O)N(C)CC(=O)Nc1ccccc1Br` (configuration not stated), the inhibition was 11.6%.

For `CC(C)(C)CC(C)(C)NCC(O)COCCOc1ccc(Br)cc1` (configuration not stated), the inhibition is 85.9% (active).

Turning to `O=C(CN1C(=O)c2ccccc2S1(=O)=O)NC1CCCCC1`, the inhibition is 4.83%.

For the compound `C/C(=N\NC(=O)Cc1ccc(Cl)cc1)c1ccccn1`, the inhibition was 80% (active).

Turning to `O=[N+]([O-])c1ccccc1/C=C/CN1CCC(O)CC1`, the inhibition is -6.15%.

As for `COc1ccc(/C=C/C2=CC(C)(C)NC(=S)N2)c(OC)c1`, the inhibition is 10.5%.

`N#CCSc1nc(-c2ccccc2)nc2ccc(F)cc12`: the inhibition is 6.09%.

Consider `CCOC(=O)/C(=N\Nc1ccccc1[N+](=O)[O-])c1csc(Nc2ccccc2)n1`, for which the inhibition was -14.3%.

On to `C=CCOc1ccc(/C=C2\SC(=S)N(CCC(=O)O)C2=O)cc1`, for which the inhibition is 78.2% (active).

For `CCOc1ccc(-n2c(O)c(/C=N/Nc3nc(C)cc(C)n3)c3ccccc3c2=O)cc1`, the inhibition was 67.6% (active).

As for `COc1ccc(C(=O)CCC(=O)Nc2ccc(Cl)cc2)cc1`, the inhibition is -4.44%.

For `COC(=O)Cc1[nH]n(-c2nc3ccccc3s2)c(=O)c1C(C)=Nc1ccc(OC)cc1`, the inhibition is 95.4% (active).

On to `CCCCCCCCn1c2c(c(=N)c3c1CCC3)CCCC2`, for which the inhibition is 77.2% (active).

Consider `O=C(Nc1nc2ccc([N+](=O)[O-])cc2s1)c1ccc(S(=O)(=O)N2CCCc3ccccc32)cc1`, for which the inhibition was 75.6% (active).

Turning to `CC(=O)c1ccc(S(=O)(=O)N2CCN(c3nc4c(C)c(C)ccc4cc3C#N)CC2)cc1`, the inhibition is 3.2%.

With `COc1ccc(C(=O)Nc2ccnn2C2CCN(Cc3ccncc3)CC2)cc1`, the inhibition was -5.32%.

With `Cc1ccc(C(=O)/C=C/c2c(C)nn(-c3ccccc3)c2Cl)cc1`, the inhibition is -34.6%.

For `CCOc1ncccc1C(=O)OCC(=O)c1c[nH]c2ccccc12`, the inhibition is 1.75%.

In the case of `Cc1ccc(OCC(=O)Nc2ccc(NC(=O)c3cccs3)cc2)c(C)c1`, the inhibition is 27.8%.

As to `COc1cc(O)c2c(=O)c3c(O)c(O)ccc3oc2c1OC`, the inhibition was -1.36%.

`COC(=O)Cn1cc(/C=C/[N+](=O)[O-])c2ccccc21`: the inhibition is 1.38%.

As to `CC(=NNC(=S)N1CCCCCC1)c1ccccn1`, the inhibition is 58.9%.

`CC1=NNC(=O)C1CCC(=O)N/N=C(\C)c1ccc(Cl)cc1` (configuration not stated): the inhibition was 2.4%.

With `CCc1ccc(-c2cc(C)no2)cc1S(=O)(=O)NCCc1ccc(S(N)(=O)=O)cc1`, the inhibition was -13.2%.

On to `CCC1([N+](=O)[O-])COC(c2ccc(C(C)C)cc2)OC1` (configuration not stated), for which the inhibition was -55.6%.

For the compound `Fc1ccccc1/C=N/Nc1cc(N2CCCCC2)ncn1`, the inhibition is -35%.

On to `Cc1ccc(NC(=O)c2cccc(S(=O)(=O)N3CCCc4ccccc43)c2)nc1`, for which the inhibition was 23.9%.

Consider `CC(=O)Nc1ccc(Nc2c3ccccc3nc3ccccc23)cc1`, for which the inhibition was 62.4% (active).

Turning to `CCN1C(=O)N[C@@H](c2ccccc2)C(C(=O)OC)=C1C`, the inhibition is -9.9%.

With `CC(C)c1ccc(Cc2nnc(NCCCO)[nH]c2=O)cc1`, the inhibition is -0.574%.

`Cc1cc(C)n(CC(O)COc2ccc(C(C)(C)C)cc2)n1` (configuration not stated): the inhibition is -18.8%.

In the case of `COc1cccc(CC(=NO)c2cccc(OC)c2)c1`, the inhibition is -0.084%.

`CC1CN(C(=O)CCC(=O)NCCCN2CCC(Cc3ccccc3)CC2)c2cc(Cl)ccc2O1` (configuration not stated): the inhibition is 81.8% (active).

As to `Cc1ccc(N2C(=O)CC(Nc3cccc4ccccc34)C2=O)cc1` (configuration not stated), the inhibition was 8.42%.

Take `CC(=O)c1nc2ccccc2n1Cc1ccccc1`: the inhibition is 3.29%.

For the compound `Cc1cc(=O)[nH]c2nnnn12`, the inhibition was -4.79%.

With `Cc1cccc(-n2ncc(C#N)c2-n2cccc2)c1`, the inhibition was 3.18%.

Consider `CN(C)CCn1c2c(c(SCC(=O)Nc3ccccc3C(F)(F)F)nc1=O)CCCC2`, for which the inhibition was 1.54%.

On to `CC(=NNC(=O)c1ccncc1)c1ccc(Cl)c(Cl)c1`, for which the inhibition is -7.3%.

`O=C1Nc2cc(C(=O)N3CCC(N4CCCCC4)CC3)ccc2S/C1=C\c1ccccc1`: the inhibition is 88.1% (active).

For `COc1cc([N+](=O)[O-])ccc1NC(=O)COC(=O)CCOc1ccc(C)cc1`, the inhibition is 8.46%.

Take `CCCCCN(C(=O)NC(=O)Nc1ccccc1C)S(C)(=O)=O`: the inhibition was 4.88%.

Turning to `Cc1ccc(C(C[N+](=O)[O-])c2c(C)cc3ccccn23)cc1` (configuration not stated), the inhibition was 40.1%.

With `O=c1oc2ccccc2c(=O)c2ccccc12`, the inhibition was -0.811%.

`COc1ccc(-n2nc3c(N4CCC(C(=O)NCc5ccccc5)CC4)nnc(C)c3c2C)cc1`: the inhibition is 40.6%.

As to `CC(C)(C)c1ccc(Oc2ccc(N)cc2)cc1`, the inhibition was 91.7% (active).

Turning to `COc1ccc(C(=O)NC2CC(C)(C)NC(C)(C)C2)cc1OC`, the inhibition is 1.95%.

On to `COc1ccccc1-n1nnnc1SCC(=O)NC(=O)Cc1ccccc1`, for which the inhibition was 2.76%.

On to `O=C(COC(=O)c1cnccn1)Nc1ccc(Cl)cc1C(F)(F)F`, for which the inhibition is 8.53%.

As to `CCOC(=O)c1c(C)[nH]c(C(=O)NCCN2CCOCC2)c1C`, the inhibition is 8.7%.
